# Assay outcomes (PubChem BioAssay)
# CF NFkB inh = cystic fibrosis NF-kB activation inhibition | inhibition, % at 5 µM | 360,000 compounds, 0.86% hits | KKLEB NF-kB-GFP reporter, PAF-induced, GFP fluorescence overnight;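 active = at least 50% inhibition at 5 µM, scaled per plate between neutral and stimulator controls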;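 also: PAF is a Pseudomonas aeruginosa culture filtrate used as stimulus; plate controls were PAF-stimulated DMSO wells for no effect and unstimulated DMSO wells for full effect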
# HIF-2a inh = inhibitors of HIF-2a; 786-0 RCC cells HIF-2a reporter, luciferase luminescence, overnight; inhibition, % at 18.8 µM; 360,000 compounds, 0.72% hits; AID 624352;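 active = inhibition of the luminescence signal of 40% or more relative to plate controls, in a single-dose primary screen at 18.75 µM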
# KKLEB cytotox = reduces viability of KKLEB cystic fibrosis airway cells; KKLEB CF airway cells viability, ATPlite luminescence, overnight; active compounds read low; cells stimulated with P. aeruginosa culture filtrate; activity change (cytotoxicity), % at 5 µM; 360,000 compounds, 0.36% hits; AID 602141;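 active = corrected activity change at or below -50% at 5 µM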
# PAX8 inh HTS = inhibitors of PAX8 transcriptional activity in RMG-I cells; RMG-I TPO-luciferase reporter, SteadyGlo, 24 h; inhibition, % at 12.6 µM; 360,000 compounds, 1.2% hits; AID 652154;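 active = mean replicate inhibition at least 60% with every replicate also reaching 60%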;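 also: luciferase light reporting Pax8 driven TPO promoter activity; plate controls were median of neutral control wells for no effect and mitoxantrone controls for full effect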
# EWS-Fli inh = blocks EWS/Fli oncoprotein-driven transcription; A673 NR0B1-luciferase reporter, viability-normalised; AID 651661; inhibition, % at 12.6 µM; 350,000 compounds, 0.67% hits;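 active = mean inhibition of at least 50% after viability correction, with every replicate also passing that limit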;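 also: firefly luciferase signal divided by Alamar Blue viability fluorescence both relative to DMSO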
# An asterisk follows results filed as active; . = not tested or not shown. Shown are actives, neighbours in structure and some others; about 2.1% of the full set was active somewhere.
SMILES,CF NFkB inh,HIF-2a inh,KKLEB cytotox,PAX8 inh HTS,EWS-Fli inh
O=C(N[C@H]1C=C[C@H](CC(=O)N2CCCCC2)O[C@H]1CO)c1cccc(F)c1,.,.,.,4.1,5.1
C[C@H]1CCCCO[C@H](CN(C)C(=O)Nc2ccccc2)[C@@H](C)CN([C@@H](C)CO)C(=O)c2cc(NC(=O)c3ccccc3)ccc2O1,.,.,.,9.3,3.3
O=C(C1CC1)N1CCCCN2[C@H](CO)[C@@H](c3ccc(C#CC4CC4)cc3)[C@H]2C1,.,.,.,-33.4,-2.9
O=C(/C=C/Nc1ccccc1Br)c1ccccn1,4.2,85.2*,-4.1,.,.
COc1ccc(S(=O)(=O)Nc2ccc3c(c2)C(=O)N([C@@H](C)CO)C[C@H](C)[C@@H](CN(C)C(=O)Nc2ccc(F)cc2)OCCCC[C@H](C)O3)cc1,.,.,.,84.7*,-4.4
O=C(Nc1ccccc1)c1ccc(-c2ccccc2)s1,-33.8,-309.8,9.9,-16.6,-199.4
N#C/C(C(=O)N1CCCC1)=C1/N=C(N)c2ccccc21,-4.0,21.2,8.9,107.9*,1.2
COc1ccc(CN(C)C[C@H]2Oc3ccc(NC(=O)NC(C)C)cc3CC(=O)N([C@H](C)CO)C[C@@H]2C)cc1,.,.,.,-1.4,29.3
O=C(C[C@@H]1C=C[C@H](NS(=O)(=O)c2cccc(F)c2)[C@H](CO)O1)N1CCCCC1,.,.,.,-18.2,-9.9
CC(C)(C)c1nnc(NC(=O)CCS(=O)(=O)Cc2ccccc2)s1,21.4,4.4,-2.8,84.4*,-6.2
O=C(Nc1nc(-c2cccs2)cs1)c1ccco1,-16.9,-261.0,0.8,-211.1,-122.7
C[C@@H]1CCCCO[C@@H](CN(C)Cc2ccc(Cl)c(Cl)c2)[C@H](C)CN([C@@H](C)CO)C(=O)c2cc(NC(=O)Nc3ccccc3)ccc2O1,.,.,.,86.1*,5.3
CNc1ccc(Br)cc(C(=O)/C=C/c2ccc(OC)cc2)c1=O,-11.0,8.8,-4.4,-3.5,.
CCOC(=O)c1ccc(N=Nc2c(C)c(C#N)c(O)[nH]c2=O)cc1,65.4*,-138.7,-19.6,24.5,.
Cc1ccc(/C=C2\SC(=S)N(CCCC(=O)Nc3cc(C)on3)C2=O)cc1,3.1,68.9*,2.5,10.0,.
O=C(C[C@@H]1C=C[C@H](NC(=O)Nc2ccc(C(F)(F)F)cc2)[C@@H](CO)O1)NCc1cc(F)cc(F)c1,.,.,.,6.5,2.4
C/C(=N\NC(=O)c1ccc(CSc2nc(C)cc(C)n2)cc1)c1ccco1,89.8*,10.8,-95.2*,15.2,-25.1
O=C(c1cc(C2CC2)nc2ccccc12)N1N=C(C(F)F)CC1(O)C(F)F (stereo unspecified),4.1,18.4,3.7,19.7,.
C[C@H]1CN([C@@H](C)CO)C(=O)c2cc(NC(=O)CCC(F)(F)F)ccc2O[C@@H]1CN(C)Cc1ccc(C(=O)Nc2ccccc2N)cc1,.,.,.,16.9,.
CCN(CC)c1ccc2c(Cl)c(Br)c(=O)oc2c1,37.2,87.8*,-11.8,.,.
COc1cc2cncc(Cc3ccccc3)c2cc1O,7.6,5.9,2.7,-3.5,-2.9
CCN1[C@@H]2c3ccc(-c4cccc(F)c4)c(=O)n3C[C@H]1[C@H](CO)[C@H]2C(=O)NCC1CC1,.,.,.,.,2.7
Cc1cc(NC(c2cccnc2)c2ccc3cccnc3c2O)no1 (stereo unspecified),-1.3,-3.0,6.1,.,.
C[C@@H]1CN([C@H](C)CO)C(=O)c2cc(Br)cnc2O[C@@H]1CN(C)CC1CC1,.,.,.,-6.1,3.2
O=C(Nc1nc2cc3c(cc2s1)OCCO3)C1=COCCO1,-4.5,79.5*,-56.0*,94.0*,89.3*
SMILES,CF NFkB inh,HIF-2a inh,KKLEB cytotox,PAX8 inh HTS,EWS-Fli inh
CCCCN1C=CC(=C2C(=O)c3ccccc3C2=O)C=C1,3.7,89.5*,-72.4*,82.1*,79.9*
Cc1cccc(N(C)S(=O)(=O)c2ccc(-c3cnc(C4CC4)o3)cc2)c1,42.9,28.5,-10.5,98.9*,58.1*
COCC#Cc1ccc2c(c1)O[C@H](CN(C)S(C)(=O)=O)[C@H](C)CN([C@@H](C)CO)S2(=O)=O,.,.,.,.,-13.0
COc1ccc(S(=O)(=O)c2cnc3ccccc3n2)cc1,16.0,11.1,0.1,7.4,-2.3
C[C@H]1CN([C@@H](C)CO)S(=O)(=O)c2ccc(C#Cc3cccc(F)c3)cc2O[C@H]1CN(C)CC1CC1,.,.,.,65.2*,-13.7
Cc1nnc(N/N=C/c2ccccc2O)n1N,-19.6,-6.8,-3.6,49.7,1.9
CCCNC(=O)N1[C@@H](CO)[C@@H](c2ccccc2)C12CN(CCC(F)(F)F)C2,.,.,.,-0.9,-3.1
C[C@H](CO)N1C[C@H](C)[C@H](CN(C)C(=O)NC2CCCCC2)Oc2cc(C#Cc3cccc(F)c3)ccc2S1(=O)=O,.,.,.,83.5*,29.3
C[C@H](CO)N1C[C@H](C)[C@H](CN(C)C(=O)C2CCCCC2)Oc2cc(C#Cc3ccncc3)ccc2S1(=O)=O,.,.,.,57.5,12.0
CO[C@@H]1CN(C)C(=O)c2ccc(NS(C)(=O)=O)cc2OC[C@H](C)N(C(=O)NC(C)C)C[C@@H]1C,.,.,.,-9.0,1.1
CN(C)CCN(C(=O)CCS(=O)(=O)c1ccccc1)c1nc2cc3c(cc2s1)OCO3,15.5,-20.9,-5.2,12.1,-12.0
CCN1CCN(c2ccc(S(=O)(=O)N3CCOCC3)cc2NC(=O)c2cccc([N+](=O)[O-])c2)CC1,-19.3,6.1,6.4,-1.2,20.0
CCOC(=O)c1ccc(-c2cccc(-c3cc(=O)oc4cc(OC)cc(OC)c34)c2)cc1,7.8,-45.1,7.6,.,.
COc1ccccc1NC(=O)N1CCCCN2[C@H](CO)[C@H](c3ccc(-c4ccc(C)cc4)cc3)[C@@H]2C1,.,.,.,4.0,9.1
COc1cccc(-c2ccc3c(c2)[C@@H]2[C@@H](CCN2S(=O)(=O)c2cccc(OC)c2)[C@H](CO)N3)c1,.,.,.,73.4*,-0.3
O=C1C(Cl)=C(NCCCN2CCOCC2)C(=O)c2ccccc21,38.3,48.7*,-2.3,19.5,18.7
Cc1noc(C)c1NC(=O)Nc1ccc2c(c1)C(=O)N([C@@H](C)CO)C[C@H](C)[C@@H](CN(C)C(=O)Nc1ccc3c(c1)OCO3)O2,.,.,.,-26.9,3.5
CCOc1ccc(/C=C2\SC(=S)N(CCC(=O)N(CCO)c3ccccc3)C2=O)cc1,5.8,57.2*,-0.9,16.5,33.3
Clc1ccc(/C=C/c2nc3ccccc3[nH]2)c(Cl)c1,-17.5,-92.8,-76.1*,.,.
Nc1nc(Sc2ccc([N+](=O)[O-])c3nonc23)c2[nH]cnc2n1,-19.1,37.9,-7.4,96.5*,27.5
COc1cc(OC)c2c(-c3cccc(-c4ccc(OC)c(OC)c4)c3)cc(=O)oc2c1,48.3,-1.5,-13.2,-8.8,52.9*
C[C@@H]1CN([C@@H](C)CO)C(=O)c2cc(NC(=O)CCC(F)(F)F)ccc2O[C@H]1CN(C)Cc1ccccc1,.,.,.,-16.1,-7.8
CCOC(=O)c1ccsc1NC(=O)CCS(=O)(=O)c1ccccc1,-15.6,11.4,-10.4,63.8*,-8.5
